{"source": "the supplement of paper PMC11417369", "note": "± gives the standard deviation of the averaged measurements. In all, about 25,000 sequences were measured (“ln(normalized median fluorescence intensity)”: median about 8.6, highest 2% from about 10 on). The entries come from a sample that favours the highest values as a whole.", "data": [{"test_system": "PfAP2-EXP AP2 domain (GST-tagged)", "test": "gcPBM binding intensity (ln(normalized median fluorescence intensity)); higher = stronger DNA binding", "method_in_brief": "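Alexa488 anti-GST antibody, scanned at 488 nm, detected GST-tagged P. falciparum DNA-binding domains that had been expressed in E. coli and incubated for 1 h on an Agilent 4 × 180k array. The array carried primer-extended double-stranded 36-bp intergenic genomic probes and negative controls. Binding intensity is the highest Masliner-normalised natural-log median intensity across replicate spots of either orientation of each probe.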", "values": [{"sequence": "ATGTATGTGTATATATGTACATAATATATATCTTTT [XGTACX_site8666]", "gcPBM binding intensity (ln)": "8.65 ± 0.32"}, {"sequence": "ATAAAAATAAATAAATGTACATATATATATATATAT [XGTACX_site1277]", "gcPBM binding intensity (ln)": "10.1 ± 0.4"}, {"sequence": "GAAGATTTATCTTGCACACGCAAAAAAAAAAAAAAA [CACACA_site154]", "gcPBM binding intensity (ln)": "8.4 ± 0.27"}, {"sequence": "AAAAAAAAAAAAAATACACACATATAAATATAAATA [CACACA_site6189]", "gcPBM binding intensity (ln)": "8.3 ± 0.49"}, {"sequence": "TATAAATAAATACATACACACACATACATATATATA [CACACA_site9024]", "gcPBM binding intensity (ln)": "8.71 ± 0.38"}, {"sequence": "GTTATATATATATATATATATATATATATTTTTTTT [GTGCAC_negctrl_site597]", "gcPBM binding intensity (ln)": "8.84 ± 0.15"}, {"sequence": "ATATATATATACATATGTACATATATATTTATACAT [XGTACX_site2463]", "gcPBM binding intensity (ln)": "9.64 ± 0.33"}, {"sequence": "ATTTTTTTCTTTTCTTTTTTCTTTTTTTTTTTTGGT [CACACA_negctrl_site1146]", "gcPBM binding intensity (ln)": "8.35 ± 0.61"}, {"sequence": "AAAAAAAAAAAAATCACACATATGTATTTATATATA [CACACA_site5790]", "gcPBM binding intensity (ln)": "8.21 ± 0.46"}, {"sequence": "CTGAAGAAACTACAACGTACAAAATATGTATATATT [XGTACX_site3779]", "gcPBM binding intensity (ln)": "8.55 ± 0.4"}, {"sequence": "CATACACCCATACATACACACATACATATATATATA [CACACA_site8591]", "gcPBM binding intensity (ln)": "9.895 ± 0.064"}, {"sequence": "AATATGTTATAAATATGTTATAAATAATAAATAAAT [GTGCAC_negctrl_site135]", "gcPBM binding intensity (ln)": "8.45 ± 0.47"}, {"sequence": "CAAAGTATTATGATTACACACATGTGCTTTTTTCTT [CACACA_site163]", "gcPBM binding intensity (ln)": "8.57 ± 0.42"}, {"sequence": "ATAAAAAATATCACATAAAATAAAAAAAGAAAGGAT [XGTACX_negctrl_site294]", "gcPBM binding intensity (ln)": "9.06 ± 0.52"}, {"sequence": "CATATTTGTTGACACACACACATATTTATATAAATA [CACACA_site7648]", "gcPBM binding intensity (ln)": "8.74 ± 0.4"}, {"sequence": "AAATGAATTATATAATATATATAAATAAATAAATAA [CACACA_negctrl_site359]", "gcPBM binding intensity (ln)": "8.46 ± 0.18"}, {"sequence": "ATATATATATATATATGTACATATTTTATTTAATTT [XGTACX_site1807]", "gcPBM binding intensity (ln)": "10.2 ± 0.28"}, {"sequence": "ATCAGATATATATATTGTACATTTATATATAAATCA [XGTACX_site1960]", "gcPBM binding intensity (ln)": "8.46 ± 0.36"}, {"sequence": "TATAAATATACACCCACACACATATATATATATATA [CACACA_site3745]", "gcPBM binding intensity (ln)": "10.2 ± 0.4"}, {"sequence": "GGATTCAAAAAAAAAAATAAAAGTAAATAATAAATA [TGCATGCA_negctrl_site348]", "gcPBM binding intensity (ln)": "8.27 ± 0.42"}, {"sequence": "TTAATATAGATATAACCACACACATACATCTAATTC [CACACA_site8519]", "gcPBM binding intensity (ln)": "8.65 ± 0.46"}, {"sequence": "ATAGATATACATATCACACATATATATATATATATA [CACACA_site4985]", "gcPBM binding intensity (ln)": "10.2 ± 0.23"}, {"sequence": "CGCATACACGGACACACACACACATATATATATATA [CACACA_site4520]", "gcPBM binding intensity (ln)": "10.1 ± 0.34"}, {"sequence": "GTAATCCACAAACACACACACATACACATATATATA [CACACA_site2728]", "gcPBM binding intensity (ln)": "8.78 ± 0.34"}, {"sequence": "ATATATTATATAATATGTACATAATAAAATTTAAAT [XGTACX_site1900]", "gcPBM binding intensity (ln)": "8.72 ± 0.27"}]}]}
